# Measured values published in the supplement of paper PMC10477191.
# ± gives the standard deviation of the averaged measurements.
# System: Drosophila ezoana antennal basiconic sensillum ab8
# Assay: odor-evoked OSN spike response (post minus pre-stimulus); higher = stronger neuronal excitation
# Conditions: odor dilution: 10^-4
# Experimental: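 Single sensillum recordings from antennal basiconic sensilla of D. ezoana. A 500 ms pulse of odorant (10^-4 in mineral oil or DMSO) was delivered; the response is the change in action potential frequency between the 1 s pre- and post-stimulus windows (spikes/s).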
row,Compound,odor-evoked OSN spike response [spikes/s]
1,CC(C)=O [acetone],66.9 ± 31
